Screening results (PubChem BioAssay)
This is one part of a sample in which hits are shown more often than they occur.
IDE exosite FP: exo-site inhibitors of human IDE, primary screen, biochemical, fluorescence anisotropy, probe displacement; Insulin-degrading enzyme (Homo sapiens), P14735; purified IDE, FL-6b probe fluorescence polarization; hits give low values; z-score at 20 µM; 6.3% of 17,000 active; AID 1259349, 2017;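 active = z-score of -3 or lower, meaning strong loss of probe binding signal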;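 also: His-tagged human IDE residues 42-1019 made in E. coli with 30 nM FL-6b probe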
Target sequence (P14735 42-1019 limits assumed): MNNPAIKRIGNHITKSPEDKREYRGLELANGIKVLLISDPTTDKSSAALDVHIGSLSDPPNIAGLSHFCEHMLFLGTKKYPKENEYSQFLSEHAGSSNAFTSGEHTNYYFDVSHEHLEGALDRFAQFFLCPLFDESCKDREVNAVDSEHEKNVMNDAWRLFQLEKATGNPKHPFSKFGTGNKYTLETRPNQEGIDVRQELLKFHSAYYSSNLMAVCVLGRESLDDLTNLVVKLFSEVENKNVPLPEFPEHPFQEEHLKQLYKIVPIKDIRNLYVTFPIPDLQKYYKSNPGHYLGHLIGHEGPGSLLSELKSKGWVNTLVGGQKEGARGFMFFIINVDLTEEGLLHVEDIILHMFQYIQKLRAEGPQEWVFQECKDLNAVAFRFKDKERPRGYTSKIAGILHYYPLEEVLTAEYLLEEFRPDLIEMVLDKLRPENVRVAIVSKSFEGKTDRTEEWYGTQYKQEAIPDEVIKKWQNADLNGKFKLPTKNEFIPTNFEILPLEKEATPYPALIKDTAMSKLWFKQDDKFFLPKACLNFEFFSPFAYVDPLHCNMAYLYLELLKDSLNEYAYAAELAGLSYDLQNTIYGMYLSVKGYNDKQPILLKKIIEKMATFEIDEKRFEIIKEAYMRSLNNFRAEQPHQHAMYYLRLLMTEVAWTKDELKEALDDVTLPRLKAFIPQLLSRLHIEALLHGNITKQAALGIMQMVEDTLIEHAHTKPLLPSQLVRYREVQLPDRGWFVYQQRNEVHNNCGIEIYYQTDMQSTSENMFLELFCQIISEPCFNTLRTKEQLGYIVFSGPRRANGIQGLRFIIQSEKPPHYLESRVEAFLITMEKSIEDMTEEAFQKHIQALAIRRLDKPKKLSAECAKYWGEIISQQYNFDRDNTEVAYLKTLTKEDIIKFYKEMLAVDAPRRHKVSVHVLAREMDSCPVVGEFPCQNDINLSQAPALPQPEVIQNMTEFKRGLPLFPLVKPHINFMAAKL
Numbers without * were called inactive.

SMILES	IDE exosite FP
CO[C@H]1CN(C)C(=O)c2cc(NC(=O)NC3CCCCC3)ccc2OC[C@@H](C)N(CC2CCOCC2)C[C@@H]1C	0.825
Cn1cnc(S(=O)(=O)N[C@H]2CC[C@@H](CC(=O)NCC3CCCCC3)O[C@@H]2CO)c1	0.0128
Cc1ccc(-c2ccc([C@@H]3[C@@H]4CN(Cc5ccccc5F)C[C@H]3N4)cc2)cc1	0.623
N#C[C@@H]1[C@H](c2ccccc2)[C@H](CO)N1S(=O)(=O)c1ccc(-c2ccccc2)cc1	4.35
C/C=C/c1ccc([C@@H]2[C@@H](CO)N(C(C)=O)[C@@H]2CN(CC)C(=O)CN(C)C)cc1	-0.565
COc1ccc(S(=O)(=O)N2C[C@@H](O)COC[C@@H]3O[C@@H](CC(=O)N[C@H]4CCN(Cc5ccccc5)C4)CC[C@H]32)cc1	-0.732
Cn1cnc(S(=O)(=O)N2CCCCN3[C@H](C2)[C@H](c2ccc(C4=CCCCC4)cc2)[C@@H]3CO)c1	0.242
COc1ccccc1-c1ccc(C2[C@@H]3CN(Cc4cccc(F)c4)C[C@H]2N3)cc1 (stereo partly specified)	-3.17*
CN(C)CC(=O)N1CC(=O)N2[C@H](CO)[C@@H](c3ccc(-c4ccc(C#N)cc4)cc3)[C@H]2C1	0.327
O=C(Cc1ccccn1)N1CC(=O)N2[C@H](CO)[C@H](c3ccc(C#CC4CCCCC4)cc3)[C@@H]2C1	-0.628
CCS(=O)(=O)N1CC(=O)N2[C@H](CO)[C@@H](c3ccc(-c4cccc(F)c4)cc3)[C@@H]2C1	-3.18*
O=C(CN1CCOCC1)N1CCCCN2[C@H](C1)[C@H](c1ccc(/C=C/c3ccccc3)cc1)[C@@H]2CO	-8.16*
O=C(Cc1cccnc1)N1CC(=O)N2[C@H](C1)[C@H](c1ccc(/C=C/c3ccccc3)cc1)[C@@H]2CO	-4.97*
COc1ccc2c3c(n(C)c2c1)[C@@H](CO)N(C(C)=O)CC31CCN(C(=O)Nc2ccccc2F)CC1	0.0279
N#C[C@H]1[C@@H](c2ccc(C#CC3CC3)cc2)[C@@H](CO)N1S(=O)(=O)c1ccccc1	1.65
CN(C)CCCNC(=O)[C@H]1[C@H](CO)[C@H]2Cn3c(ccc(-c4cccnc4)c3=O)[C@@H]1N2C(=O)CC1CC1	0.337
COc1cccc(-c2ccc([C@@H]3[C@H](CO)N4CCCCN(S(=O)(=O)c5cccs5)C[C@@H]34)cc2)c1	-6.05*
CC(C)C#Cc1ccc([C@@H]2[C@H](CO)N3CCCCN(C(=O)c4ccc5c(c4)OCO5)C[C@@H]23)cc1	2.93
N#Cc1ccc(-c2ccc([C@@H]3[C@@H]4CN(S(=O)(=O)Cc5ccccc5)C[C@H]3N4)cc2)cc1	-0.716
C[C@H](CO)N1C[C@H](C)[C@H](CN(C)S(=O)(=O)c2ccccc2F)Oc2ncc(/C=C/c3ccccc3)cc2C1=O	-1.73
Cc1ccccc1-c1ccc([C@H]2[C@H](CO)N3C(=O)CN(C(=O)Cc4ccccn4)C[C@@H]23)cc1	-13.9*
COc1cccc(C#Cc2ccc([C@@H]3[C@@H](CO)N4C(=O)CN(C(=O)Cc5ccccc5)C[C@@H]34)cc2)c1	0.00208
CC(=O)N1CCCCN2[C@H](CO)[C@H](c3ccc(C#Cc4ccccc4F)cc3)[C@H]2C1	-7.26*
COc1cccc(NC(=O)Nc2ccc3c(c2)C(=O)N(C)C[C@@H](OC)[C@@H](C)CN[C@@H](C)CO3)c1	-0.138
CC(C)[C@H]1COCn2nncc2CC[C@H](Cc2ccc(Cl)cc2)C(=O)N1	0.755
SMILES	IDE exosite FP
O=C(C[C@@H]1CC[C@@H]2[C@H](COC[C@H](O)CN2Cc2cc(F)cc(F)c2)O1)Nc1nccs1	1.11
COc1ccc(C#Cc2ccc([C@@H]3[C@@H](CO)N4CCCCN(C)C[C@H]34)cc2)cc1	0.274
C[C@H]1CCCCO[C@@H](CN(C)CC2CC2)[C@@H](C)CN([C@@H](C)CO)C(=O)c2cc(NC(=O)c3ccccc3)ccc2O1	-1.01
O=C(c1cccc(F)c1)N1CC(=O)N2[C@H](CO)[C@H](c3ccc(C#Cc4ccc(F)cc4)cc3)[C@H]2C1	3.94
C/C=C/c1ccc([C@H]2[C@@H](CO)N(C(=O)CC)[C@@H]2CNC(=O)CC)cc1	0.608
OC[C@@H]1[C@H](c2ccc(C#Cc3ccccc3)cc2)[C@H]2CN(CC3CCOCC3)CCCCN12	-4.38*
COc1cccc(C#Cc2ccc([C@@H]3[C@@H](C#N)N(C(=O)c4ccccn4)[C@H]3CO)cc2)c1	1.55
COc1ccc(C#Cc2ccc([C@@H]3[C@H](CO)N4C(=O)CN(C(=O)c5ccncc5)C[C@@H]34)cc2)cc1	3.35
COc1ccc(C[C@@H]2CCn3nncc3COCCCNC2=O)cc1	-0.479
Cn1cnc(S(=O)(=O)N2CCCCN3[C@@H](CO)[C@@H](c4ccc(-c5cccc(F)c5)cc4)[C@@H]3C2)c1	-4.6*
COc1cccc(S(=O)(=O)Nc2ccc3c(c2)C(=O)N(C)C[C@@H](OC)[C@H](C)CN(Cc2ccccc2F)[C@H](C)CO3)c1	0.554
O=C(C[C@@H]1CC[C@H]2NC[C@H](O)COC[C@@H]2O1)N1CCc2ccccc2C1	1.28
Cn1cnc(S(=O)(=O)N2CCCCN3[C@H](CO)[C@@H](c4ccc(-c5ccccc5F)cc4)[C@H]3C2)c1	2.52
Cc1ccccc1-c1ccc([C@H]2[C@H](CO)N3C(=O)CN(C(=O)Nc4cccc(F)c4)C[C@@H]23)cc1	-3.03*
O=C(C1CCC1)N1CC(=O)N2[C@H](C1)[C@@H](c1ccc(Br)cc1)[C@@H]2CO	0.906
CCS(=O)(=O)Nc1ccc2c(c1)C(=O)N(C)[C@@H]1CC[C@H](CC(=O)NC3CCCCC3)O[C@H]1CO2	-0.947
Cc1ccccc1-c1ccc([C@@H]2[C@@H](CO)N3CCCCN(S(=O)(=O)c4ccc(F)cc4)C[C@H]23)cc1	2.38
O=C(NC[C@H]1N[C@H](CO)[C@@H]1c1ccccc1)C1CC1	2.97
C[C@@H]1CCCCO[C@H](CN(C)S(=O)(=O)c2ccc(F)cc2)[C@@H](C)CN([C@@H](C)CO)C(=O)c2cc(N(C)C)ccc2O1	1.45
COc1cccc(-c2ccc([C@H]3[C@@H](CO)N4CCCCN(Cc5cncnc5)C[C@H]34)cc2)c1	-6.61*
COc1ccc(-c2ccc3n(c2=O)C[C@@H]2[C@@H](CO)[C@H](C(=O)NCC4CC4)N(C(=O)NC(C)C)[C@H]32)cc1	0.254
O=C(NC1CCCCC1)N1CC(=O)N2[C@H](CO)[C@@H](c3ccc(-c4ccncc4)cc3)[C@H]2C1	-0.658
CC(C)CC#Cc1ccc([C@@H]2[C@@H](CO)N3C(=O)CN(C(=O)Nc4cc(F)ccc4F)C[C@@H]23)cc1	-0.649
C[C@@H](NC(=O)C[C@H]1CC[C@@H]2[C@H](COC[C@H](O)CN2C(=O)Nc2cccc(Cl)c2)O1)c1ccccc1	0.972
CCS(=O)(=O)N(C)C[C@@H]1N[C@H](CO)[C@@H]1c1ccc(-c2ccccc2F)cc1	-0.262
SMILES	IDE exosite FP
Cc1cccc(-c2ccc([C@H]3[C@H]4CN(C(=O)c5ccc6c(c5)OCO6)CCCCN4[C@H]3CO)cc2)c1	0.0201
CCC(=O)N1CC[C@@H]2[C@H]1c1cc(C#Cc3ccccc3F)ccc1N[C@@H]2CO	0.478
O=C(Nc1cccc(F)c1)N1C[C@@H]2N[C@H](C1)C2c1ccc(-c2ccccc2F)cc1 (stereo partly specified)	-0.694
CCS(=O)(=O)Nc1ccc2c(c1)C(=O)N(C)[C@@H]1CC[C@@H](CC(=O)N3CCN(C)CC3)O[C@H]1CO2	0.268
O=C(c1ccc2c(c1)OCO2)N1C[C@H]2[C@@H](c3ccccc31)[C@H](CO)N2Cc1cccnc1	2.43
C[C@@H]1CN([C@@H](C)CO)C(=O)c2cc(NC(=O)C3CCCCC3)ccc2O[C@H]1CN(C)Cc1ccc2c(c1)OCO2	1.31
